HT1080 IDH1KD tx – qHTS for induction of synthetic lethality in tumor cells producing 2HG: qHTS for the HT-1080-IDH1KD cell line | HT-1080 IDH1 knockdown viability, ATP luminescence, 48 h | Potency, µM (highest dose often 46.1 µM), actives largely listed as cytotoxic | 2% of 360,000 active | AID 686971, 2013
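Cytotoxicity counter-line: IDH1KD HT-1080, 48 h, CellTiter-Glo. Curves classed by r2, magnitude and activity.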
MCF10A rereplic – A quantitative high throughput screen for small molecules that induce DNA re-replication in MCF 10a normal breast cells; MCF 10A DNA re-replication, Hoechst nuclear intensity, 48 h; Potency, µM (titrated, usually from 46.1 µM), most hits filed as activators; 2.9% of 350,000 active; AID 624296, 2012; also: nearly all actives have a fitted effect of over 50% in size
SW480 rerep – A quantitative high throughput screen for small molecules that induce DNA re-replication in SW480 colon adenocarcinoma cells. SW480 DNA re-replication, Hoechst DNA content imaging, 48 h. Potency, µM (doses to about 46.1 µM), usual class: activators. 1.8% of 340,000 active. AID 624297, 2012; also: nearly all actives have a fitted effect of over 55% in size
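Image-based DNA-content assay: after two days of treatment, nuclei were labelled with the DNA dye Hoechst and imaged, and hits were compounds raising the count of nuclei showing high fluorescence intensity.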
HT1080NT lethal – qHTS for induction of synthetic lethality in tumor cells producing 2HG: qHTS for the HT-1080-NT fibrosarcoma cell line. HT-1080-NT fibrosarcoma viability, CellTiter-Glo ATP luminescence, 48 h. Potency, µM (series often up to 46.1 µM), most hits filed as cytotoxic. 1.6% of 360,000 active. AID 686970, 2013;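 also: NT is the 2HG producing partner of a matched IDH1 knockdown line; nearly all actives have a fitted effect of over 55% in size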
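Compounds were tested in concentration-response format on HT-1080-NT cells for 48 hours at 37 degrees C. Cell viability came from CellTiter-Glo luminescence; curves were classified by r2, response magnitude and activity.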
KB-3-1 cytotox – qHTS assay for MDR1-selective chemotherapeutics: Primary screen using the parental adenocarcinoma cell KB-3-1; AID 1347075, 2019; KB-3-1 viability, CellTiter-Glo ATP luminescence, 72 h; Potency, µM (top dose mostly 46.1 µM), usual class: cytotoxic; 1.4% of 400,000 active; also: nearly all actives have a fitted effect of over 60% in size
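Here the drug-naive KB-3-1 line serves as comparator for MDR sub-line selectivity; cells received compound titrations, 72 h at 37 °C, then CellTiter-Glo readout.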
KB-V1 cytotox – qHTS assay for MDR1-selective chemotherapeutics: Primary screen using the drug-selected MDR subline cells KB-V1. KB-V1 MDR cells viability, CellTiter-Glo, 72 h. Potency, µM (doses to about 46.1 µM), most hits filed as cytotoxic. 3.4% of 400,000 active; also: nearly all actives have a fitted effect of over 60% in size
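Following 72 h at 37 degrees C with compound, KB-V1 cell viability was read by CellTiter-Glo luminescence, medium being phenol-red-free DMEM plus 10% FBS; concentration-response parameters came from normalized, curve-fitted qHTS data.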
Large screens that a line does not name were inactive; ! = not active in a repeat. Hits are enriched below; roughly 7.9% of the tested compounds scored in any of these assays. Calls follow the shape of the dose curve; as a rule, active = well fitted curve in the direction sought with a large enough effect; inconclusive = small, poorly fitted or top-dose-only effect, or another doubt; inactive = no such curve, though single readings can be large; an effect the other way counts as inactive or inconclusive.

CCC(C(=O)NCc1ccco1)N(C(=O)CNS(=O)(=O)c1ccccc1)C1CCCCC1 (stereo unspecified)	MCF10A rereplic 4.1µM, KB-V1 cytotox inconclusive
FC(F)(F)c1cccc(-c2ccn3ncnc3n2)c1	KB-V1 cytotox 21µM
O=C(Nc1ccc(N2CCCCCC2)cc1)c1ccc[nH]1	none
COC(=O)C(C)SC1=N/C(=C/c2ccc(-n3cncn3)cc2)C(=O)N1 (stereo unspecified)	MCF10A rereplic 16µM, SW480 rerep inconclusive
CCOC(=O)N1CCN(S(=O)(=O)c2ccc(C(=O)NNc3nc4c(C)cccc4s3)cc2)CC1	HT1080 IDH1KD tx inconclusive, MCF10A rereplic inconclusive, SW480 rerep inconclusive, HT1080NT lethal inconclusive, KB-3-1 cytotox inconclusive
N#Cc1nc(Cc2ccccc2)oc1NCCCn1ccnc1	MCF10A rereplic inconclusive, SW480 rerep 16µM
O=C(CCC1CCCN(C(=O)c2cccc(F)c2)C1)N1CCN(c2ccccn2)CC1 (stereo unspecified)	KB-V1 cytotox inconclusive
CN(C)Cc1ncccc1Oc1nc2cc(-c3cccc(Cl)c3)sc2c(=O)n1C	HT1080 IDH1KD tx inconclusive, HT1080NT lethal inconclusive (no result: MCF10A rereplic, SW480 rerep)
COc1ccc(-c2cc(NC=O)c3ncc(-c4cccc(C(C)=O)c4)n3c2)cc1	HT1080 IDH1KD tx inconclusive (no result: MCF10A rereplic, SW480 rerep)
COCc1cc(C)nc(SCC(=O)Nc2ccc3[nH]c(=O)[nH]c3c2)c1C#N	HT1080 IDH1KD tx inconclusive
CCc1nc2ccc(C(=O)N(C)CCN(C)C)cn2c1N(C)Cc1cc2ccccc2s1	HT1080 IDH1KD tx inconclusive, HT1080NT lethal 16.4µM (no result: MCF10A rereplic, SW480 rerep)
COCCNC(=O)/C(C#N)=C/c1cccc(/C=C(\C#N)C(=O)NCCOC)c1	HT1080 IDH1KD tx inconclusive, MCF10A rereplic 21µM, SW480 rerep inconclusive, HT1080NT lethal inconclusive, KB-3-1 cytotox inconclusive
Cc1nc(NC(=O)c2ccccc2)sc1-c1csc(N)n1	HT1080 IDH1KD tx inconclusive, MCF10A rereplic 16.4µM, KB-3-1 cytotox 3.66µM, KB-V1 cytotox inconclusive
CCc1ccc(NC(=O)C2CCC(CNS(=O)(=O)c3ccc4c(c3)C(C)(C)C(=O)N4C)CC2)cc1 (stereo unspecified)	none (no result: HT1080 IDH1KD tx, MCF10A rereplic, SW480 rerep, HT1080NT lethal)
CC1CCCN(S(=O)(=O)c2ccc3c(c2)c(=O)nc2ccc(Cl)cn23)C1 (stereo unspecified)	MCF10A rereplic 4.6µM, SW480 rerep inconclusive
CC(C(=O)NC(=O)NC1CCCCC1)N1CCN(C(c2ccccc2)c2ccccc2)CC1 (stereo unspecified)	KB-3-1 cytotox inconclusive, KB-V1 cytotox 9.2µM
Oc1ccc(/C=N/NC(=S)N/N=C/c2ccc(O)cc2)cc1	HT1080 IDH1KD tx inconclusive, MCF10A rereplic inconclusive, HT1080NT lethal inconclusive
O=C(Nc1ccc(F)cc1)c1cnc(-c2ccccc2)nc1-c1ccccc1	HT1080 IDH1KD tx inconclusive, SW480 rerep inconclusive, HT1080NT lethal inconclusive, KB-V1 cytotox inconclusive
CN=c1sc(C(=O)Nc2ccccc2)c(C)n1C	none
COc1cccc(NC(=O)CN(C)C(=O)/C=C/c2cn(Cc3ccccc3)nc2-c2cccnc2)c1	MCF10A rereplic inconclusive, SW480 rerep 15µM
CCC(=O)Nc1nc(-c2ccc3c(c2)CC(C)N3S(C)(=O)=O)cs1 (stereo unspecified)	KB-3-1 cytotox inconclusive
O=[N+]([O-])c1ccc(/C=C/c2nc3ccc([N+](=O)[O-])cc3[nH]2)cc1	KB-V1 cytotox 3.7µM
COc1ccc(OC)c(/C=C2\SC(=S)N(Cc3cccnc3)C2=O)c1	MCF10A rereplic 6.51µM, SW480 rerep 16.4µM, KB-3-1 cytotox inconclusive, KB-V1 cytotox 14.6µM
COc1ccc(S(=O)(=O)NCCOc2ccc(Cl)cc2)cc1	none
O=C(c1ccccn1)N1N=C2/C(=C/c3ccccc3)CCCC2C1c1ccccc1 (stereo unspecified)	SW480 rerep inconclusive
N#CCSc1ccccc1NC(=O)CN1C(=O)C2CC=CCC2C1=O (stereo unspecified)	none
CCN(CC)c1ccc(/C=N/NC(=O)c2cccc(S(=O)(=O)Nc3ccccc3OC)c2)cc1	HT1080 IDH1KD tx inconclusive, MCF10A rereplic 16µM
Cc1cc(=O)[nH]c(SCc2ccccc2)n1	none
Cc1nn(Cc2cccc(F)c2)c(C)c1NC(=O)c1ccc(COc2ccccc2Cl)cc1	HT1080 IDH1KD tx inconclusive, MCF10A rereplic inconclusive, HT1080NT lethal 2µM, KB-V1 cytotox 2.59µM
COc1ccc(C2NN=C(c3c[nH]c4ccccc34)C2O)cc1 (stereo unspecified)	SW480 rerep inconclusive
CC1CN(S(=O)(=O)c2cc(C(=O)NCCC3=CCCCC3)ccc2Cl)CC(C)O1 (stereo unspecified)	HT1080NT lethal inconclusive, KB-3-1 cytotox inconclusive, KB-V1 cytotox inconclusive
NC(=O)NN=C1CC2CC1C1C=CCC21 (stereo unspecified)	none
COc1cc2c(cc1OC)C(C)N(C(=O)c1cc3ccccc3o1)CC2 (stereo unspecified)	HT1080 IDH1KD tx 5.6µM, HT1080NT lethal inconclusive
CCN1CCN(C(=S)Nc2cccc(Cl)c2)CC1	none
Cc1cc(C)c(C)c(S(=O)(=O)ON2C(=O)c3ccccc3C2=O)c1C	HT1080 IDH1KD tx 7.3µM, MCF10A rereplic 7.3µM, SW480 rerep 21µM, HT1080NT lethal inconclusive
CCOc1cccc(/C=N/NC(=S)Nc2ccccc2[N+](=O)[O-])c1O	HT1080 IDH1KD tx 16.4µM, HT1080NT lethal inconclusive
COC(=O)[C@@]1(Cc2ccc(F)cc2)[C@H]2c3cc(C(=O)N(C)C)n(Cc4ccsc4Br)c3C[C@H]2CN1C(=O)c1ccccc1	HT1080 IDH1KD tx inconclusive, HT1080NT lethal inconclusive, KB-3-1 cytotox inconclusive, KB-V1 cytotox 21µM (no result: MCF10A rereplic, SW480 rerep)
COc1cccc(-c2c(-c3cc(OC)cc(OC)c3)n(C)c3ccc(-c4cnc(OC)nc4)cc23)c1	MCF10A rereplic inconclusive, KB-3-1 cytotox 13µM, KB-V1 cytotox inconclusive
Cc1sc(NC(=O)c2ccco2)nc1-c1ccc2c(c1)CC(C)N2C(=O)C1CC1 (stereo unspecified)	HT1080 IDH1KD tx 7.9µM, MCF10A rereplic 5µM, SW480 rerep 6.3µM, HT1080NT lethal 7.9µM, KB-3-1 cytotox inconclusive, KB-V1 cytotox inconclusive
c1ccc2c(c1)CCN(c1nc3cc4c(cc3s1)OCCO4)C2	HT1080 IDH1KD tx inconclusive, MCF10A rereplic 15µM, HT1080NT lethal inconclusive, KB-3-1 cytotox inconclusive, KB-V1 cytotox inconclusive
Cc1ccc(NC(=O)c2c(C)oc3ccc(O)c(CN4CCCCC4)c23)c(C)c1	KB-V1 cytotox inconclusive (no result: HT1080 IDH1KD tx, MCF10A rereplic, SW480 rerep, HT1080NT lethal)
O=C(COc1ccc(Br)cc1Cl)NC1CCCCC1	KB-3-1 cytotox inconclusive, KB-V1 cytotox 18.4µM
CC(C)Cn1c(SCC(N)=O)nnc1-c1cccc(S(=O)(=O)N2CCOCC2)c1	none
FC(F)(F)Oc1ccc(Nc2nc(N3CCOCC3)nc(N3CCOCC3)n2)cc1	MCF10A rereplic inconclusive, SW480 rerep 21µM

Screens: PubChem BioAssay, National Center for Advancing Translational Sciences (NCATS)
